“And” between values parts separate entries of the source, which are not always exact repeats. Identical values can stand only once. About 2,000 (36%) of roughly 5,500 compounds were called active. Inconclusive results (about 18%) are left out. No stated cut-off is given here; in the data, active means normalized growth mostly below about 0.91 (no sharp cut-off); inconclusive means no clear call, values can overlap the other calls; inactive means mostly above about 0.92. The list shows a part of the results.
Test: chemical genetic growth profiling, strain panel (AID 1159580);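 further: tested at 20 µM; growth read once vehicle control cultures reached saturation at 30 °C; 1 = growth at the plate median or of vehicle wells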
Conditions: S. cerevisiae deletion strains, growth OD

Measured: normalized growth

C=C[C@@H](C1=CC(=O)C(OC)=C(OC)C1=O)c1ccccc1
0.892 (inactive) and 0.782 (active): locus YJL095W, strain BCK1, stronger effect = lower value
inactive: locus YBR171W, strain sec66, stronger effect = lower value 0.996 | locus YBR229C, strain ROT2, stronger effect = lower value 0.989 | locus YCL029C, strain bik1, stronger effect = lower value 0.968 | locus YDL005C, strain med2, stronger effect = lower value 1 | locus YDL040C, strain nat1, stronger effect = lower value 1.01 | locus YDL074C, strain BRE1, stronger effect = lower value 0.962 | locus YDL101C, strain DUN1, stronger effect = lower value 0.97 | locus YDL185W, strain tfp1, stronger effect = lower value 0.945 | locus YDR001C, strain nth1, stronger effect = lower value 0.997 | locus YDR069C, strain doa4, stronger effect = lower value 0.995 | locus YDR101C, strain arx1, stronger effect = lower value 0.998 | locus YDR159W, strain sac3, stronger effect = lower value 1.02 | locus YDR195W, strain ref2 1.09 | locus YDR335W, strain msn5, stronger effect = lower value 0.977 | locus YEL037C, strain rad23, stronger effect = lower value 0.952 | locus YER016W, strain bim1, stronger effect = lower value 0.999 | locus YER110C, stronger effect = lower value 0.97 | locus YER111C, strain swi4, stronger effect = lower value 0.994 | locus YER155C, strain BEM2, stronger effect = lower value 0.985 | locus YGL078C, strain dbp3, stronger effect = lower value 0.966 | locus YGL167C, strain pmr1, stronger effect = lower value 0.972 | locus YHR079C, strain IRE1 (second series), stronger effect = lower value 0.96 | locus YHR079C, strain IRE1, stronger effect = lower value 0.888 | locus YIR030C, strain dcg1, stronger effect = lower value 0.967 | locus YJL129C, strain trk1, stronger effect = lower value 0.978 | locus YJL134W, strain LCB3, stronger effect = lower value 0.986 | locus YJL154C, strain vps35, stronger effect = lower value 1.01 | locus YJL187C, strain SWE1 (second series), stronger effect = lower value 0.977
active: locus YAL021C, strain ccr4, stronger effect = lower value 0.899 | locus YAL026C, strain drs2, stronger effect = lower value 0.405 | locus YAL030W, strain snc1, stronger effect = lower value 0.825 | locus YBL061C, strain skt5, stronger effect = lower value 0.859 | locus YBR009C, strain hhf1, stronger effect = lower value 0.273 | locus YBR021W, strain FUR4, stronger effect = lower value 0.516 | locus YBR023C, strain chs3, stronger effect = lower value 0.816 | locus YBR231C, strain swc5, stronger effect = lower value 0.742 | locus YBR279W, strain paf1, stronger effect = lower value 0.703 | locus YCL011C, strain gbp2, stronger effect = lower value 0.307 | locus YCL016C, strain dcc1, stronger effect = lower value 0.581 | locus YCL069W, strain vba3, stronger effect = lower value 0.45 | locus YCR088W, strain abp1, stronger effect = lower value 0.911 | locus YDL035C, strain GPR1, stronger effect = lower value 0.277 | locus YDL192W, strain arf1, stronger effect = lower value 0.266 | locus YDR137W, strain rgp1, stronger effect = lower value 0.694 | locus YDR150W, strain NUM1, stronger effect = lower value 0.61 | locus YDR162C, strain NBP2, stronger effect = lower value 0.0631 | locus YDR297W, strain sur2, stronger effect = lower value 0.802 | locus YDR318W, strain mcm21, stronger effect = lower value 0.181 | locus YDR334W, strain swr1, stronger effect = lower value 0.472 | locus YDR388W, stronger effect = lower value 0.827 | locus YDR392W, strain spt3, stronger effect = lower value 0.146 | locus YDR502C, strain sam2, stronger effect = lower value 0.665 | locus YEL003W, strain gim4, stronger effect = lower value 0.553 | locus YEL061C, strain CIN8 (second series), stronger effect = lower value 0.642 | locus YER015W, strain faa2, stronger effect = lower value 0.588 | locus YER155C, strain BEM2 (second series), stronger effect = lower value 0.413 | locus YER167W, strain BCK2, stronger effect = lower value 0.252 | locus YFR010W, strain ubp6, stronger effect = lower value 0.869 | locus YGL086W, strain mad1, stronger effect = lower value 0.142 | locus YGL173C, strain kem1, stronger effect = lower value 0.632 | locus YGL227W, strain vid30, stronger effect = lower value 0.473 | locus YGL240W, strain doc1, stronger effect = lower value 0.723 | locus YGL248W, strain PDE1, stronger effect = lower value 0.125 | locus YGL253W, strain hxk2, stronger effect = lower value 0.838 | locus YGR078C, strain PAC10, stronger effect = lower value 0.0851 | locus YGR135W, strain pre9, stronger effect = lower value 0.306 | locus YGR252W, strain gcn5, stronger effect = lower value 0.369 | locus YHR013C, strain ard1, stronger effect = lower value 0.507 | locus YHR027C, strain rpn1, stronger effect = lower value 0.775 | locus YHR030C, strain SLT2, stronger effect = lower value 0.0586 and 0.753 | locus YHR094C, strain hxt1, stronger effect = lower value 0.782 | locus YHR129C, strain ARP1, stronger effect = lower value 0.212 | locus YHR142W, strain chs7, stronger effect = lower value 0.603 | locus YHR200W, strain rpn10, stronger effect = lower value 0.788 | locus YIL066C, strain RNR3, stronger effect = lower value 0.148 | locus YIL073C, strain SPO22, stronger effect = lower value 0.341 | locus YIL125W, strain kgd1, stronger effect = lower value 0.919 | locus YJL092W, strain hpr5, stronger effect = lower value 0.883 | locus YJL095W, strain BCK1 (second series), stronger effect = lower value 0.468 | locus YJL115W, strain asf1, stronger effect = lower value 0.82 | locus YJL164C, strain tpk1, stronger effect = lower value 0.376 | locus YJL166W, strain qcr8, stronger effect = lower value 0.245 | locus YJL168C, strain set2, stronger effect = lower value 0.881 | locus YJR066W, strain TOR1, stronger effect = lower value 0.716
